# Source: PubChem BioAssay
# LmPK inhibitor – inhibitors of Leishmania mexicana pyruvate kinase | Q27686 | purified LmPK, Kinase-Glo ATP luminescence, 1 h | Potency, µM (doses to about 57.5 µM), most hits filed as inhibitors | hit rate 0.37% among 290,000
#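 In 50 mM imidazole pH 7.2 with 7 mM MgCl2, LmPK (0.1 nM) turned over PEP (0.5 mM) and ADP (0.1 mM) for 1 h at room temperature. Luciferase read-out of ATP.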
# CHX counter – counter-screen hit for Shiga toxin inhibitors, cycloheximide; hit rate 12% among 300,000; cell reporter, cycloheximide protein synthesis inhibition counterscreen; max response, %; in the data active = max response mostly above about 13%, no sharp cut-off; inactive = mostly below about 14%; also: read at 38.3 µM for the half of the compounds with a filed dose
# Shiga toxin inh – blocks Shiga toxin action in Vero cells; Vero cells, Shiga toxin protein synthesis inhibition reporter; inhibition, % at 38.7 µM; hit rate 9.2% among 290,000; in the data active = inhibition mostly above about 28%, no sharp cut-off; inactive = mostly below about 43%
# Tb PYK inh – inhibitors of Trypanosoma brucei pyruvate kinase; TbPYK enzyme, Kinase-Glo Plus ATP luminescence, 45 min; Potency, µM (highest dose often 76.8 µM), most hits filed as inhibitors; AID 624173; Q57TT1; hit rate 0.12% among 410,000; also: nearly all actives have a fitted effect of over 50% in size
#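 Enzyme and substrate buffer are dispensed first and compound is pin-transferred. ADP at 130 uM final then starts the reaction, which runs 45 min at room temperature. Detection reagent is added for 10 min before luminescence is imaged.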
# Sm TGR inh – inhibitors of Schistosoma mansoni thioredoxin glutathione reductase; Q962Y6; purified TGR, DTNB reduction, TNB absorbance 405 nm; Potency, µM (top dose mostly 114 µM), most hits filed as inhibitors; hit rate 3% among 360,000; AID 485364; also: nearly all actives have a fitted effect of over 60% in size
#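 Kinetic colorimetric format: TGR-catalysed, NADPH-driven DTNB reduction monitored via TNB absorbance. Enzyme dispensed at 20 nM; compound exposure 15 min at room temperature before reaction start.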
# FBPA Giardia inh – inhibitors of Giardia lamblia fructose-1,6-bisphosphate aldolase; A8B2U2; purified Giardia FBPA; Potency, µM (series often up to 59.6 µM), usual class: inhibitors; hit rate 0.71% among 290,000; also: nearly all actives have a fitted effect of over 55% in size
# Target sequence (A8B2U2 whole entry, looked up): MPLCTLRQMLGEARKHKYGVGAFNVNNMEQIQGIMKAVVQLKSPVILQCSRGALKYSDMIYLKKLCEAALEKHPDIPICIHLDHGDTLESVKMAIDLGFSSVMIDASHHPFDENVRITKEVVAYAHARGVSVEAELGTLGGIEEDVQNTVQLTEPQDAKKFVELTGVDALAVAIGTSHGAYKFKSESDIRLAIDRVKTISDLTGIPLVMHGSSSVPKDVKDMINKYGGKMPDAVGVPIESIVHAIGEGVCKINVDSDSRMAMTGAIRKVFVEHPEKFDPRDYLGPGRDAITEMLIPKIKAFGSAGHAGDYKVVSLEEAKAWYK
#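 Giardia FBPA (40 nM reagent) was preincubated 10 min at RT with compound (up to 57.5 uM final), then substrate plus GAPDH/TPI/NAD/arsenate coupling system with diaphorase/resazurin was added; resorufin fluorescence (525/598 nm) was read after 20 min.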
# Numbers stand for hits; – = inactive; ? = inconclusive; · = no result shown; [ ] = another dose, or the depositor's remark. The sample as a whole holds a higher share of hits than the screen did. Unless noted, calls follow the shape of the dose curve; as a rule, active = well fitted curve in the direction sought with a large enough effect; inconclusive = small, poorly fitted or top-dose-only effect, or another doubt; inactive = no such curve, though single readings can be large; an effect the other way counts as inactive or inconclusive.
SMILES,LmPK inhibitor,CHX counter,Shiga toxin inh,Tb PYK inh,Sm TGR inh,FBPA Giardia inh
Cc1ccccc1C(=O)NC(Oc1ccccc1)C(Cl)(Cl)Cl (configuration not stated),–,–,–,–,–,–
O=C(NCc1cccnc1)Nc1cc(Cl)cc(Cl)c1,–,–,–,–,–,–
O=C(COc1ccc2c3c(c(=O)oc2c1)CCC3)N1CCCCC1,–,25.0,86.1,–,–,·
CCC(=O)Oc1ccc(NC(=O)c2ccco2)cc1,–,–,–,–,·,–
COc1ccc(/C=N\NC(=O)c2ccccc2)cc1COc1ccc(F)cc1,–,27,–,–,–,–
COc1cc(C)ccc1OCCOCCOc1ccccc1[N+](=O)[O-],–,21.6,–,–,–,–
COc1cccc2cc(-c3cn4ccc(C)cc4n3)c(=O)oc12,·,·,·,–,·,·
CCOc1ccc(NC(=O)c2cc(S(=O)(=O)N3CCC(C)CC3)cn2C)cc1,·,·,·,–,–,·
CC(=O)Nc1ccc2c(c1)nc(CCNC(=O)c1ccco1)n2C,–,–,–,–,–,–
Cc1ccc(C(=O)OCC(=O)NCc2cccs2)cc1C,–,14,–,–,–,–
NC(=O)c1c(NC(=O)c2cccnc2Cl)sc2c1CCCC2,–,–,–,–,–,–
O=C(O)c1ccccc1OCCOc1ccccc1,–,–,–,–,–,–
Cc1cccc(-n2ccc(=O)c(C(=O)Nc3ccc(S(=O)(=O)N4CCOCC4)cc3)n2)c1,–,–,–,–,–,·
O=C1CN(CC(=O)N2CCCCC2)c2ccccc2O1,–,24,–,–,11µM,–
COc1ccc(CNC(=O)Nc2cccc(Cl)c2)cc1,–,43,46,–,–,·
COc1ccc(Cl)cc1NC(=O)CSc1ccc(-c2sc(C)nc2C)nn1,·,·,·,–,–,·
NCC[C@H](NC(=O)[C@@H](N)CCCN=C(N)N[N+](=O)[O-])C(N)=O,·,–,–,·,·,–
O=Cc1c(OCc2ccccc2)ccc2ccccc12,–,46.9,77.9,–,–,–
CC(=O)OCCNC(=O)c1cc2ccccc2oc1=O,–,–,–,–,–,–
O=C1C2C3C=CC(C3)C2C(=O)N1CNc1ccc(O)cc1 (configuration not stated),–,–,–,·,44.7µM,3.15µM
CC1CCN(c2oc(-c3ccccc3Cl)nc2C#N)CC1,–,36.6,99.4,–,–,–
CN(C)c1ccc(C2CC(c3ccccc3)=Nc3nc(-c4ccccc4)cn32)cc1 (configuration not stated),–,31,–,·,?,–
O=C(O)C1C2C=CC(C2)C1C(=O)NCCCc1ccccc1 (configuration not stated),–,–,–,–,–,–
Cn1c(CN2CCCC2)nc2cc(NC(=O)Nc3ccccc3)ccc21,–,18,–,–,–,–
NCC(c1ccccc1)c1c[nH]c2ccccc12 (configuration not stated),–,–,–,–,–,–
SMILES,LmPK inhibitor,CHX counter,Shiga toxin inh,Tb PYK inh,Sm TGR inh,FBPA Giardia inh
COc1cccc(C(=O)c2sc(NC(C)C)nc2N)c1,–,36,51,–,–,–
CC(C)N(CCCNC(=O)c1ccc(CS(=O)(=O)c2c(Cl)cccc2Cl)o1)Cc1ccccc1,–,–,–,–,?,–
O=C(c1ccncc1)N1CCC2(CC1)CN(c1ccncc1)C2,·,·,·,–,·,–
CC(C)CC(=O)NC(=S)N(Cc1ccccc1)Cc1ccccc1,–,–,–,–,–,–
Cc1ccc(C)c(NC(=O)CSc2ccc(-c3ccco3)nn2)c1,–,–,–,–,13µM,–
OC[C@@H]1O[C@@H](Oc2ccc(O)cc2)[C@H](O)[C@@H](O)[C@@H]1O,·,–,–,·,·,–
Nc1cc(=O)[nH]c(SCC(=O)Nc2ccc(N3CCCCC3)cc2)n1,·,·,·,–,·,·
Cc1ccc2nc(-c3cccc(S(=O)(=O)N4CCCC4)c3)cn2c1,–,17,–,–,–,–
CC(=O)[C@@]1(O)CC[C@H]2[C@@H]3C=C(Cl)C4=CC(=O)CC[C@]4(C)[C@H]3CC[C@@]21C,·,·,·,–,·,·
NC(=O)c1c(NC(=O)c2ccc(F)cc2Cl)sc2c1CCC2,–,24.8,31.1,–,–,–
COC(=O)c1ccccc1OCCCOc1ccc(C=O)cc1OC,–,37,86,–,–,–
Cc1cccc(Oc2coc3cc(O)ccc3c2=O)c1,–,31,49,–,–,–
CCOc1ccc(OCCOC(=O)CN2C(=O)NC3(CCCC3)C2=O)cc1,·,·,·,–,–,·
C=CCc1cc(/C=C/c2nc(O)c([N+](=O)[O-])c(=O)[nH]2)cc(OC)c1O,–,–,–,–,45µM,?
O=C(CCNC(=O)C1CCN(S(=O)(=O)c2ccccc2)CC1)NCc1cccc(C(F)(F)F)c1,–,–,–,–,–,·
C#CCN1C(=O)S/C(=C/C=C/c2ccc(N(C)C)cc2)C1=O,–,47.1,115.6,–,–,–
Cc1c(C)c2ccc(O[C@@H]3O[C@H](CO)[C@H](O)[C@H](O)[C@H]3O)c(C)c2oc1=O,–,–,–,–,–,–
O=C(CN1C(=O)COc2ccccc21)N1CCOCC1,–,–,–,–,–,·
Cc1onc(-c2ccccc2)c1C(=O)Nc1sc2c(c1C(N)=O)CCC2,–,–,–,–,?,–
N#Cc1c(/N=C/c2ccc(Br)s2)sc2c1CCC2,–,–,15,–,–,–
CC(N)[C@H](O)c1ccc(O)c(O)c1 (some centres not stated),·,–,–,·,·,?
O=C1ON=C(c2cccc([N+](=O)[O-])c2)/C1=C/c1ccc(O)cc1,–,–,–,?,10µM,?
O=C(NCCc1ccccc1)c1ccc(Nc2nc3ccccc3n3nnnc23)cc1,·,·,·,–,–,·
CCCCN(CC)CCCNC(=O)c1nn(-c2ccc(OC)cc2)c(=O)c2c1c1ccccc1n2C,·,·,·,–,–,·
COc1cc(NS(=O)(=O)c2ccc(C(=O)O)cc2)c2nc(C)ccc2c1,·,–,–,·,·,·
O=C1C=C(c2ccc3ncccc3c2)C[C@@H](c2ccc3c(c2)OCO3)C1,·,·,·,–,–,·
COc1ccc(Cl)cc1NC(=S)NCc1cccnc1,–,–,–,–,13µM,–
CCN1C(=O)/C(=C2/C=Cc3cc(C)ccc3N2CC)N(C)C1=S,14.1µM,–,–,?,–,–
O=C(c1cccc(N2C(=O)C3C4C=CC(C4)C3C2=O)c1)N1CCCc2ccccc21 (configuration not stated),–,–,–,–,–,–
COc1ccc2nc3oc(C(=O)N4CCN(c5cc(C)ccc5C)CC4)cc3cc2c1,·,·,·,–,89µM,·
